Compound activity deposited in PubChem by several laboratories.
An excerpt weighted towards active compounds, which were near 1.3% of everything screened.
UGM FP inh: inhibitors of M. tuberculosis UDP-galactopyranose mutase; purified UGM, fluorescence polarization probe displacement; inhibition, % at 10 µM; P9WIQ1; 320,000 compounds, 0.06% hits; in the data active = inhibition above about 10%, passing the limit was not always enough
FadD28 binding: M. tuberculosis FadD28 bisubstrate binding inhibition | FadD28 bisubstrate probe binding, fluorescence polarization | inhibition, % at 12.5 µM | 360,000 compounds, 0.22% hits; in the data active = inhibition above about 8.5%, passing the limit was not always enough
PrP 5UTR inh: inhibition of PrP 5' UTR reporter expression | cell-based PrP 5' UTR mRNA reporter, plate reader | 340,000 compounds, 0.35% hits | inhibition, % (test concentration not listed); in the data active = inhibition above about 52%
BJeLR lethal: kills HRASV12-expressing BJeLR cells | inhibition, % (test concentration not listed) | AID 1554 | 300,000 compounds, 0.17% hits | BJeLR (HRASV12) viability, CellTiter-Glo ATP luminescence, 48 h; in the data active = inhibition above about 50%
RecA splice inh: blocks M. tuberculosis RecA intein splicing. P9WHJ3. cell-free RecA intein splicing, fluorescence. inhibition, % (no concentration beside the values). 290,000 compounds, 0.75% hits; in the data active = inhibition above about 30%
Rv3671c inh: inhibits the M. tuberculosis serine protease Rv3671c. P9WHR9. inhibition, % at 5.96 µM. 320,000 compounds, 0.048% hits. AID 2606; in the data active = inhibition above about 38%;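 note: extracellular domain of Rv3671c used as enzyme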
Target sequence (P9WHR9 whole entry, looked up, the tested form may be a part): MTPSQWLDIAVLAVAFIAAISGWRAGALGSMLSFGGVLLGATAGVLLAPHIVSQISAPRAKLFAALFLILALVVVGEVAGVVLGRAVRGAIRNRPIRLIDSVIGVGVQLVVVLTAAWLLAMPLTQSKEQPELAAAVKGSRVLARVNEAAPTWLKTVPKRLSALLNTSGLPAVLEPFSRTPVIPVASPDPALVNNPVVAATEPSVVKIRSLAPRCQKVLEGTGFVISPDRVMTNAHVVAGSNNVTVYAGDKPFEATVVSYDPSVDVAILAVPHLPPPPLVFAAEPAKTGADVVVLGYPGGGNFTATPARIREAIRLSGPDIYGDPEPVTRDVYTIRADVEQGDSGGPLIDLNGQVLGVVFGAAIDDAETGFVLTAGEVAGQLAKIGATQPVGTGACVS
PrP 5UTR single: prion 5' UTR mRNA inhibition, cherry-pick retest. 1,100 compounds, 48% hits. shares compounds with PrP 5UTR inh. cell-based prion protein 5' UTR reporter, plate reader. AID 504592. inhibition, % at 2.5 µM; in the data active = inhibition above about 54%
Of the large screens only hits and unclear results are named; the others gave an inactive call (follow-up assays come after a bar, where shown).

N#Cc1c(NC(=O)CSc2ncn[nH]2)sc2c1CCCCC2	PrP 5UTR inh 74 | PrP 5UTR single 77
Cc1ccc(S(=O)(=O)Oc2ccc(/C=N/N=C3/NC(=O)C(CC(=O)O)S3)cc2)cc1 (configuration not stated)	none (no result: UGM FP inh, BJeLR lethal, RecA splice inh, Rv3671c inh)
Cn1cc(/C=N/Nc2ccccc2)c2ccccc21	none
CC(C#N)(CCc1ccccn1)CCc1ccccn1	none (no result: UGM FP inh, BJeLR lethal, RecA splice inh, Rv3671c inh)
O=C(CCCN1C(=O)c2cccc3cccc(c23)C1=O)N1CCN(c2ccccc2O)CC1	none
N#Cc1c(SCC(=O)Nc2nccs2)sc2c(O)cc(=O)[nH]c12	none (no result: RecA splice inh)
CC(C)c1ccc(CN2CCC2(C)C(=O)Nc2cccc(Oc3ccccc3)c2)cc1 (configuration not stated)	none (no result: UGM FP inh, PrP 5UTR inh, BJeLR lethal, RecA splice inh, Rv3671c inh)
COc1ccc(-c2nc3c4ccccc4ccn3c2CC2CCCCC2)cc1OC	none (no result: UGM FP inh, PrP 5UTR inh, BJeLR lethal, RecA splice inh, Rv3671c inh)
CCOC(=O)C1(Cc2ccccc2C(F)(F)F)CCN(C2CCN(C(C)=O)CC2)CC1	none
COc1ccc(CC2NCC(O)C2OC(C)=O)cc1 (configuration not stated)	PrP 5UTR inh 77 (no result: UGM FP inh, BJeLR lethal, RecA splice inh, Rv3671c inh) | PrP 5UTR single 95
C[C@H]1CN([C@@H](C)CO)C(=O)c2cc(Br)cnc2O[C@H]1CN(C)C(=O)Cc1ccccn1	none (no result: UGM FP inh, PrP 5UTR inh, BJeLR lethal, RecA splice inh, Rv3671c inh)
Nc1ccc(Oc2cccc(Oc3ccc(N)cc3)c2)cc1	PrP 5UTR inh 67 | PrP 5UTR single 75
CC(=O)Nc1ccc(NC2=CC(=O)c3ccccc3C2=O)cc1	none
N#CC1(Nc2ccc(S(N)(=O)=O)cc2)CCCC1	PrP 5UTR inh 74 (no result: UGM FP inh, BJeLR lethal, RecA splice inh, Rv3671c inh) | PrP 5UTR single inactive
CC(C)(S)[C@@H](N)C(=O)O	PrP 5UTR inh 64 (no result: UGM FP inh, BJeLR lethal) | PrP 5UTR single inactive
O=S(=O)(CCSc1nc2ccccc2o1)c1nc2ccccc2s1	none
COc1ccc(NC(=O)COc2ccc(/C=C/c3cc[n+](C)cc3)cc2OC)cc1	none
CC1(C(=O)Nc2cccc(OC(F)(F)F)c2)Cc2c(-c3cccc(C(N)=O)c3)ccnc2O1 (configuration not stated)	none (no result: UGM FP inh, PrP 5UTR inh, BJeLR lethal, RecA splice inh, Rv3671c inh)
CC(O)CC(=O)OC[C@]12CC[C@H]3[C@@](C)(CC[C@H]4C(C)(C)CCC[C@]34C)[C@@H]1CC(C1=CC(=O)OC1O)O2 (some centres not stated)	none (no result: UGM FP inh, PrP 5UTR inh, BJeLR lethal, RecA splice inh, Rv3671c inh)
O=c1[nH]c2cc([N+](=O)[O-])ccc2c2ccc([N+](=O)[O-])cc12	PrP 5UTR inh 88 (no result: UGM FP inh, BJeLR lethal, RecA splice inh, Rv3671c inh) | PrP 5UTR single inactive
O=[N+]([O-])c1nccn1CCCCCCN1CCOCC1	none (no result: UGM FP inh, PrP 5UTR inh, BJeLR lethal, RecA splice inh, Rv3671c inh)
O=C(CN1C(=O)c2ccccc2S1(=O)=O)c1ccc2c(c1)OCCO2	PrP 5UTR inh 91 | PrP 5UTR single 93
CCCCCCCCCCCC1N=C(N)NC(CCCO)=C1C(=O)OC (configuration not stated)	none (no result: UGM FP inh, BJeLR lethal, RecA splice inh, Rv3671c inh)
CC(=O)Nc1cccc(C(=O)O)n1	PrP 5UTR inh 88 | PrP 5UTR single inactive
COC(CNC(=O)c1cc(Sc2nnc(C)s2)nc2ccccc12)OC	none
CC1=C(C(=O)N(C(C)C)C(C)C)CC(CC(=O)NC2CCCCC2)C(=O)N1Cc1ccc(F)cc1 (configuration not stated)	none (no result: UGM FP inh, PrP 5UTR inh, BJeLR lethal, RecA splice inh, Rv3671c inh)
O=C1c2ccccc2C(=O)c2c1cccc2N1CCCC1	none
Cn1c(SCC(=O)NCc2ccc(F)cc2)ncc(C(=O)Nc2ccccc2)c1=O	none
COC1=C(C)C(=O)C2=C(C1=O)C(CO)N1C(C#N)C3CC4C(C1C2N1CCOC41)N3C (configuration not stated)	PrP 5UTR inh 76 (no result: UGM FP inh, BJeLR lethal, RecA splice inh, Rv3671c inh) | PrP 5UTR single 92
CCOC(=O)N(C)c1c(CC)nc2c(OCc3ccc(Cl)cc3)cccn12	none (no result: UGM FP inh, PrP 5UTR inh, BJeLR lethal, RecA splice inh, Rv3671c inh)
CCOc1ccc(C2=Nn3c(nnc3-c3ccccc3OC)SC2)cc1	PrP 5UTR inh 69 | PrP 5UTR single 88
CCOP(=O)(OCC)c1nc(-c2cccc3ccccc23)oc1N1CCCCC1	PrP 5UTR inh 72 | PrP 5UTR single inactive
Cc1ccc(C(=O)Nc2cc3ccccc3oc2=O)cc1	PrP 5UTR inh 86 (no result: RecA splice inh) | PrP 5UTR single 86
O=C(NC1CCCCC1)c1n[nH]c2c1CCCCC2	PrP 5UTR inh 79 (no result: BJeLR lethal, RecA splice inh) | PrP 5UTR single 59
O=C(O)CN1C(=O)/C(=C\c2ccccc2OCc2ccc(Cl)cc2Cl)SC1=S	none
CCOC(=O)c1cccc(NC(=O)c2ccc(-n3cnnn3)cc2)c1	none (no result: BJeLR lethal, RecA splice inh)
N/C(=N\O)c1cn(Cc2ccccc2Cl)c2ccccc12	none
CCN1C(=O)[C@H]2[C@H]3CN=C(SC)N3[C@@](CC)(C(=O)OC)[C@H]2C1=O	PrP 5UTR inh 66 (no result: UGM FP inh, BJeLR lethal, RecA splice inh, Rv3671c inh) | PrP 5UTR single inactive
Cc1cc(=O)oc(C)c1C(=O)N1CCN(C(c2ccccc2)c2ccccc2)CC1	PrP 5UTR inh 72 | PrP 5UTR single inactive
Nc1nc2n(n1)C(=O)CC(c1ccccc1[N+](=O)[O-])N2 (configuration not stated)	PrP 5UTR inh 78 (no result: RecA splice inh) | PrP 5UTR single inactive
C/C(CC(=O)Nc1cccc(Cl)c1Cl)=N\NC(=O)c1ccccc1C	none
CCc1ccn2cc(-c3ccc4c(c3)OCO4)nc2c1	PrP 5UTR inh 74 | PrP 5UTR single 84
COCCN(C(=O)COC(=O)C(C)(C)Oc1ccc(Cl)cc1)c1c(N)n(Cc2ccccc2)c(=O)[nH]c1=O	none (no result: UGM FP inh, BJeLR lethal, RecA splice inh, Rv3671c inh)
CCN1CCN(Cc2ccc(NC(=O)c3ccc(C)c(NC(=O)c4cncc(-c5cccs5)c4)c3)cc2C(F)(F)F)CC1	PrP 5UTR inh 61 (no result: UGM FP inh, BJeLR lethal, RecA splice inh, Rv3671c inh) | PrP 5UTR single 86
CC1=CC2OC3CC4OC(=O)C=CC=CC(=O)OCCC(C)C(O)C(=O)OCC2(CC1O)C4(C)C31CO1 (configuration not stated)	PrP 5UTR inh 94 (no result: UGM FP inh, BJeLR lethal, RecA splice inh, Rv3671c inh) | PrP 5UTR single 97
O=C(NCc1nc2ccccc2[nH]1)c1ccc([N+](=O)[O-])cc1	PrP 5UTR inh 74 | PrP 5UTR single inactive
CCOc1ccc(OCC(=O)OC(C)C(=O)NC2CCCC2)cc1 (configuration not stated)	none (no result: BJeLR lethal, RecA splice inh)
CC(=O)Nc1cc(-c2ccc(S(C)(=O)=O)cc2)cn2c(-c3ccc(F)c(Cl)c3)cnc12	none (no result: UGM FP inh, PrP 5UTR inh, BJeLR lethal, RecA splice inh, Rv3671c inh)
CC(=O)Nc1ccc(CN(C)c2c(C)nc3ccc(C(=O)N(C)Cc4ccco4)cn23)cc1	none (no result: UGM FP inh, PrP 5UTR inh, BJeLR lethal, RecA splice inh, Rv3671c inh)
Cc1sc(NC(=S)NC(=O)CCc2ccccc2)c(C(N)=O)c1C	PrP 5UTR inh 54 (no result: BJeLR lethal, RecA splice inh) | PrP 5UTR single 81
O=C(NCCN1CCCC1)c1ccccc1Cl	none
CC(C)(C)C1CC=C2C(C#N)=C(N)C(C#N)(C#N)C(c3cccs3)C2C1 (configuration not stated)	none (no result: FadD28 binding, PrP 5UTR inh)
CC1=NN(c2ccccc2)C(=O)/C1=C\c1c(C)[nH]n(-c2ccccc2)c1=O	none
O=C(Nc1ccc(N2CCOCC2)c2nonc12)C1CCCC1	none
COC(=O)C(=O)C1CCc2c(Cl)cc(OC)c(OC)c2C1=O (configuration not stated)	PrP 5UTR inh 94 (no result: UGM FP inh, BJeLR lethal, RecA splice inh, Rv3671c inh) | PrP 5UTR single inactive
C=C1C(=O)C23C(O)C1CCC2C12CCCC(C)(COC(C)=O)C1C(O)C3(O)OC2 (configuration not stated)	none (no result: UGM FP inh, BJeLR lethal, RecA splice inh, Rv3671c inh)
